Consider 40 compounds from PubChem BioAssay (NCATS).

Each structure is given as a SMILES string. Results filed as inconclusive are left out. Calls of active or inactive are those of the source. Calls come from the whole dose curve; as a rule, active = well fitted inhibition curve with a large enough effect in the signal ratio, with a control signal flat (not every such curve was filed as active); inconclusive = small, poorly fitted or top-dose-only effect, or effect the other way, or a change in a side signal; inactive = flat fitted curve, though single readings scatter; the % refers to the signal ratio.

The target of the assay is Glucocorticoid receptor (Homo sapiens) (UniProt P04150). Kind of assay: qHTS assay for small molecule antagonists of glucocorticoid receptor signaling (AID 588533). As to conditions: HeLa MMTV-bla, GRE beta-lactamase ratio, antagonist mode, 18 h; series mostly up to 76.8 µM. From the text: NIH Chemical Genomics Center [NCGC] U.S. Environmental Protection Agency [EPA] National Institutes of Environmental Health Sciences [NIEHS] National Toxicology Program [NTP] NCGC Assay Overview The Glucocorticoid receptor (GR), a nuclear receptor subfamily member and its natural ligands includes […] etc. The GR is a validated drug target for inflammation. GR ligands such as dexamethasone are clinically available as anti-inflammatory drugs. Glucocorticoids implicate a role in carbohydrate, protein and lipid metabolisms and programmed cell death. They are also a component of many chemotherapy regimens for the treatment of leukemias, lymphomas, and myelomas because of their role in the induction of apoptosis.
Glucocorticoid receptor (Homo sapiens), sequence (P04150 whole entry, looked up): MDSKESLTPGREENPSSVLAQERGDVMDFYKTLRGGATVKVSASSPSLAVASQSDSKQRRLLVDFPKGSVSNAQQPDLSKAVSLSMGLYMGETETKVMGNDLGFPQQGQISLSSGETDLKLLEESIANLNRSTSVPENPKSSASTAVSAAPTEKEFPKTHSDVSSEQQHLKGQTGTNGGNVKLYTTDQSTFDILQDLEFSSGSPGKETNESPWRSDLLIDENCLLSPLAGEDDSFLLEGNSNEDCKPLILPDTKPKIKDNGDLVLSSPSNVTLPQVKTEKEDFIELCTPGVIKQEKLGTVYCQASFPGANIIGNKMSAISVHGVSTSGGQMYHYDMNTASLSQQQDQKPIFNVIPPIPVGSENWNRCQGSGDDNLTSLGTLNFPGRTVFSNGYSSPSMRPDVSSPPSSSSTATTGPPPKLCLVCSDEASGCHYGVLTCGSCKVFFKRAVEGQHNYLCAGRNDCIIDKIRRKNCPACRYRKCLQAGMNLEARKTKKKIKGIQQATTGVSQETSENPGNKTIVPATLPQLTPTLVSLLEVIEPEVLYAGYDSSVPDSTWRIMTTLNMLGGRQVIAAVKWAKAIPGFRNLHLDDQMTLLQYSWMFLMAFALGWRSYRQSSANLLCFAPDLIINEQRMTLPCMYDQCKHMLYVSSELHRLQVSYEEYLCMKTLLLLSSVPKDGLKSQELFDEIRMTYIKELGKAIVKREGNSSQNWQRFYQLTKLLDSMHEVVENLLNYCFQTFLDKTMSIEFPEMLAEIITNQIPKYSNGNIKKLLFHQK
NCGC Assay Protocol Summary Using a beta-lactamase reporter-gene under control of glucocorticoid response element (GRE), a cell-based assay [CellSensor MMTV-bla HeLa cell line assay developed by Invitrogen] was used to measure GR ligands signaling. CellSensor MMTV-bla HeLa cells were used with assay medium containing 1% charcoal/dextran treated FBS, 0.1 mM NEAA, 1 mM sodium pyruvate and 25mM HEPES. The assay was performed in clear bottom black Greiner 1536-well plates. Library compounds were measured for their ability to inhibit the reporter gene activity. Compounds were screened in a titration series in 1536-well format. […] Data was normalized relative to Dexamethasone control (2 nM, 100%), and DMSO only wells (basal, 0%). Concentration-response titration points for each compound were fitted to the Hill equation yielding concentrations of half-maximal inhibition (IC50) and maximal response (efficacy) values. qHTS protocol for GR beta-lactamase assay in antagonist mode [Step] [Parameter] [Value] [Description] 1. Reagent; 5 uL; 1500 cells/well 2. Incubation; 37 C for 3-5 hrs 3. Compounds; 23 nL; 0.59 nM to 92 uM 4. […] Agonist (Stimulator); 1uL; Dexamethasone at 2 nM (final) concentration 6. Incubation; 37 C for 18 hrs 7. Detection reagent; 1 uL of CCF4-dye 8. Incubation; RT for 2 hrs 9. Detection; Fluorescence; Envision plate reader
Take `Cc1ccc([N+](=O)[O-])c(N)c1`: the outcome was inactive.
For `CC(=O)Nc1ccc(C)cc1`, the outcome was inactive.
Regarding `c1ccc2c(c1)Oc1ccccc1S2`, the result was inactive.
Regarding `CC=C(Cl)Cl`, the result was inactive.
For the compound `c1ccsc1`, the result was inactive.
Take `Cc1ccc2ncccc2c1`: the outcome was inactive.
On to `Cc1ccc2cccnc2c1`, for which the result was inactive.
Regarding `ON=C1CCCCC1`, the outcome was inactive.
As to `C=C(C)OC(C)=O`, the outcome was inactive.
In the case of `CCC(C)=O` it was “inactive”; in that of `Cc1ccco1`, “inactive”.
For the compound `CC1CCC2CC1C2(C)C` (stereo not given), the outcome was inactive.
Take `CCC(C)O` (stereo not given): the result was inactive.
`CSc1ccc(C=O)cc1`: the result was inactive.
The value for `COC(=O)CCCC(=O)OC` was “inactive”; that for `COc1cccc(N)c1` was “inactive”; that for `CCC(C)(C)OC` was “inactive”.
Regarding `C1CCCC1`, the result was inactive.
Take `O=[N+]([O-])c1c(Cl)cc(Cl)cc1Cl`: the outcome was inactive.
As to `CCCCCCCCCCCCC1CO1` (stereo not given), the outcome was inactive.
The value for `CC(C=O)Cc1ccc(C(C)(C)C)cc1` (stereo not given) was “inactive”.
The value for `N#CC1(O)CCCCC1` was “inactive”; that for `CCCCC/C=C/C=C/C=O` was “inactive”; that for `CCOC(=O)OCC` was “inactive”.
For `C/C=C1\CC2C=CC1C2` (stereo not given), the result was inactive.
On to `CC(C)(c1cc(Br)c(OCC(Br)CBr)c(Br)c1)c1cc(Br)c(OCC(Br)CBr)c(Br)c1` (stereo not given), for which the outcome was inactive.
The value for `CCCCOCCOCCSC#N` was “inactive”.
The value for `CCOCCO` was “inactive”; that for `CC(C)(C)c1ccc(OCC2CO2)cc1` (stereo not given) was “inactive”; that for `C=Cc1ccccn1` was “inactive”.
For the compound `COC(=O)CCC(=O)OC`, the result was inactive.
As for `Cc1cc(C)cc(N)c1`, the outcome was inactive.
As for `CCCC=O`, the outcome was inactive.
Consider `Nc1cc(Cl)c(N)c(Cl)c1`, for which the result was inactive.
The value for `CC/C=C/C#N` was “inactive”; that for `O=CNc1ccccc1` was “inactive”.
Regarding `Fc1ccccc1`, the result was inactive.
In the case of `Cc1nc2ccc(Cl)cc2[nH]1`, the outcome was inactive.
For `O=[N+]([O-])c1ccc(Cl)cc1Cl`, the result was inactive.
For `CCC(C)(C)C(=O)O`, the result was inactive.
